# Most compounds without a hit are left out; they make up all but 0.4% or so of the library.
# Rab7 wt modul – alters GTP binding to wildtype dog Rab7; 190,000 tested, 0.055% active; GTP binding activity (percent of control), % at 10 µM; GST-Rab7 beads, fluorescent GTP binding, flow cytometry; actives lie on both sides; untreated = 100%, excess cold GTP = 0%;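 active means fluorescent GTP binding to Rab7 beads changed by at least 20 points from the 100% baseline, either direction, mostly lower; inconclusive means compound itself probably fluorescent, or too few beads counted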;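 further: median green fluorescence of bound Bodipy-FL-GTP per Rab7 bead population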
# Rac1 mut GTP – alters GTP binding to activated mutant human Rac1 | 190,000 tested, 0.11% active | P63000 | AID 764 | GST-Rac1 activated beads, fluorescent GTP binding, flow cytometry; actives lie on both sides; 100% means binding = to untreated wells | percent activity (GTP binding), % at 10 µM;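 active means GTP binding at least 20 percentage points away from the 100% baseline, in either direction, so actives lie on both sides; inconclusive means Compound likely fluorescent itself, or too few beads counted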
# Cdc42 wt – changes GTP binding to wildtype human Cdc42; percent activity (GTP binding), % at 10 µM; GST-Cdc42 beads, Bodipy-GTP binding, flow cytometry; actives lie on both sides; P60953; 190,000 tested, 0.2% active;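 active means percent activity GTP binding at least 20 points away from the 100% baseline, either down as inhibitor or up as activator; inconclusive means compound flagged as likely green fluorescent from well-wide comparison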;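 further: median bead fluorescence of bound Bodipy-FL-GTP at 100 nM; 0% = excess unlabeled GTP control and 100% = no compound control; below 100% means less GTP binding so inhibitor and above means activator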
# Target sequence (P60953 whole entry, looked up): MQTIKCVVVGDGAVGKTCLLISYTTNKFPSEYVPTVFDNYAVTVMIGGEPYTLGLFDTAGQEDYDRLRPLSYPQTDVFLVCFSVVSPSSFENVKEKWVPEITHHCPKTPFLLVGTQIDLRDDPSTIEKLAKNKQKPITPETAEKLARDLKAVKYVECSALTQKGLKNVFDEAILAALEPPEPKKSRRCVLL
# HRas wt GTP bind – changes GTP binding to wildtype human HRas; AID 759; P01112; GST-Ras wt beads, Bodipy-FL-GTP binding, flow cytometry; actives lie on both sides; GTP binding activity, % at 10 µM; 190,000 tested, 0.14% active;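 active means GTP binding activity at least 20% away from the 100% baseline, either lowered as inhibitor or raised as activator; inconclusive means flagged as likely green fluorescent, judged across all proteins in the well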;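 further: 0% = unlabeled GTP competition control and 100% = no-compound control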
# Target sequence (P01112 whole entry, looked up): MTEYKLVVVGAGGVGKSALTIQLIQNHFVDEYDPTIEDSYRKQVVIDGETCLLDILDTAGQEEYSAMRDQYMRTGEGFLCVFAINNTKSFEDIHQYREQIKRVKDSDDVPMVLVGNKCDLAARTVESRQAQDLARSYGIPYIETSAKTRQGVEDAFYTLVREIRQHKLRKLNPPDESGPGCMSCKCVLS
# Rab2A wt mod – changes GTP binding to wildtype dog Rab2A, up or down. P61105. GST-Rab2 wt beads, Bodipy-GTP binding, flow cytometry. GTP binding activity, % at 10 µM. 190,000 tested, 0.19% active;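 active means GTP binding activity at least 20 points away from 100%, either lowered or raised; inconclusive means signal likely due to the compound's own green fluorescence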;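 further: 0% = beads with excess unlabeled GTP and 100% = no-compound control corrected for plate trend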
# Rac1 wt GTP bind – modulators of human Rac1 wildtype GTP binding; 190,000 tested, 0.27% active; AID 757; GTP binding activity (% of control), % at 10 µM; P63000; GST-Rac1 beads, fluorescent GTP binding, flow cytometry; actives lie on both sides; 0 = cold GTP competed, 100 = untreated;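 active means GTP binding activity at least 20 points away from the 100% control level, either lower or higher; inconclusive means compound flagged as likely green fluorescent, judged across all proteins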
# Starred values were filed as active, the others as inactive; ? = inconclusive; [ ] = dose if it differs, or a comment.
SMILES,Rab7 wt modul,Rac1 mut GTP,Cdc42 wt,HRas wt GTP bind,Rab2A wt mod,Rac1 wt GTP bind
COc1ccc(C(=O)OCC(=O)Nc2nc3c(F)c(F)c(F)cc3s2)cc1OC,102.0,93.0,97.0,97.0,98.0,98.0
COc1cc(/C=C2\SC(c3ccccc3)=NC2=O)cc(Cl)c1O,88.0,81.0,78.0*,81.0,77.0*,81.0
Cc1nn(-c2ccccc2)c(C)c1/C=C/C(=O)OCC(=O)N(C)C1CCS(=O)(=O)C1 (stereo unspecified),93.0,96.0,97.0,94.0,95.0,93.0
COc1cccc(/C=N/Nc2ccc(C(=O)O)cc2)c1O,96.0,97.0,96.0,95.0,94.0,97.0
O=C(c1ccc2c(=O)n(-c3ccccc3)c(=O)[nH]c2c1)N1CCN(c2ccc(F)cc2)CC1,107.0,101.0,106.0,105.0,105.0,110.0
CCOc1ccccc1NC(=O)CSc1nnc2ccc(-c3ccncc3)nn12,103.0,97.0,95.0,98.0,99.0,99.0
CC(C)(C)C(=O)OCC1OC(n2cnc(C(N)=O)n2)C(O)C1O (stereo unspecified),104.0,103.0,119.0,110.0,114.0,120.0*[activator]
O=C(COC(=O)C12CC3CC(CC(C3)C1)C2)Nc1nc2c(F)c(F)c(F)cc2s1,93.0,96.0,74.0*,94.0,94.0,93.0
C#CCN(C(=O)CC1C(=O)NCCN1C/C=C/c1ccccc1)C1CCCCC1 (stereo unspecified),102.0,96.0,96.0,101.0,98.0,98.0
Brc1cccc(-c2cnco2)c1,96.0,96.0,98.0,97.0,97.0,101.0
CC(=O)c1cc2c(cc1NC(=O)c1cccc(S(=O)(=O)N3CCN(C)CC3)c1)OCO2,98.0,89.0,83.0,84.0,82.0,78.0*
Cc1ccc(C(=O)N2CCCC(c3ccc(Cl)cc3)=N2)cc1,101.0,97.0,98.0,99.0,97.0,99.0
Cc1ccc(C(=O)COC(=O)c2ccc3c(c2)C(=O)N(c2cccc4ncccc24)C3=O)cc1,84.0,75.0*,77.0*,76.0*,71.0*,71.0*
N#C/C(=C/c1ccc([N+](=O)[O-])cc1)C(=O)Nc1ccccc1O,94.0,97.0,91.0,96.0,93.0,98.0
C=C(C(=O)c1ccccc1)C(C)C(=C)C(=O)c1ccccc1,97.0,95.0,95.0,94.0,94.0,96.0
FC(F)c1nc2ccccc2[nH]1,100.0,97.0,100.0,100.0,99.0,101.0
COc1cccc(-n2c(Cc3cc(=O)[nH]c(=O)[nH]3)nnc2SCc2cccc(C(F)(F)F)c2)c1,104.0,98.0,98.0,99.0,99.0,98.0
Nc1[nH]n(-c2ccccc2)c(=O)c1N=Nc1ccc2c(c1)OCCO2,96.0,92.0,90.0,92.0,93.0,94.0
Cc1cc(NC(=O)c2cccc(C(=O)Nc3cc(C)on3)n2)no1,93.0,91.0,79.0*,80.0,80.0,88.0
Cc1c(C(=O)N2CCOCC2)oc2ccc(S(=O)(=O)N3CCCC3)cc12,100.0,100.0,102.0,103.0,103.0,103.0
CCOC(=O)Cn1nnnc1C(CC)N(Cc1cccs1)Cc1cc2cc(C)ccc2[nH]c1=O (stereo unspecified),103.0,99.0,100.0,102.0,100.0,102.0
O=C(NCc1ccco1)c1cnn2c(C(F)F)cc(-c3ccccc3)nc12,99.0,96.0,97.0,98.0,98.0,99.0
Cc1cc(C)c(C(=O)C2OC(=O)C(C)(C)C(=O)C2(C)C)c(C)c1 (stereo unspecified),105.0,103.0,104.0,103.0,103.0,112.0
CCCOC(=O)c1c(NC(=O)CCC(=O)O)sc2c1CCCCC2,91.0,80.0,81.0,83.0,76.0*,92.0
CCOC(=O)Cn1nnnc1C(C(C)C)N(Cc1cccs1)Cc1cc2cc(C)ccc2[nH]c1=O (stereo unspecified),95.0,94.0,75.0*,95.0,93.0,97.0
SMILES,Rab7 wt modul,Rac1 mut GTP,Cdc42 wt,HRas wt GTP bind,Rab2A wt mod,Rac1 wt GTP bind
OC(CNCCC1C=Nc2ccccc21)Cn1c2ccc(Cl)cc2c2cc(Cl)ccc21 (stereo unspecified),112.0,108.0,115.0,114.0,113.0,144.0*[activator]
COc1cccc(/C=N/Nc2nn3cnnc3c3ccccc23)c1O,77.0*,70.0*,58.0*,59.0*,60.0*,70.0*
COc1ccc(-c2cc(=O)c(C(=O)c3ccc(C)cc3)n[nH]2)cc1,110.0,105.0,95.0,100.0,99.0,121.0*[activator]
O=C(Nc1nccs1)c1ccc2c(=O)n3c(nc2c1)CCCCC3,106.0,102.0,106.0,104.0,103.0,115.0
CC(=O)Nc1ccc(NC(=O)CCn2nnc3ccccc32)cc1,39.0*,101.0,86.0,32.0*,35.0*,102.0
Clc1ccccc1-c1ccc(/C=N/Nc2nncc(-c3ccccc3)n2)o1,97.0,86.0,84.0,91.0,85.0,79.0*
Cc1cc(C)n(CC(O)Cn2c3ccc(Cl)cc3c3cc(Cl)ccc32)c(=O)n1 (stereo unspecified),96.0,99.0,100.0,99.0,96.0,102.0
Clc1ccc(-n2cc(COCc3ccccc3)nn2)cc1,94.0,92.0,95.0,93.0,93.0,95.0
CC(=O)Nc1ccc(/C=N/NC(=O)CCN2CCN(c3ccccc3)CC2)cc1,88.0,87.0,76.0*,79.0*,75.0*,74.0*
Cc1nc2cccc(C)n2c(=O)c1Cl,105.0,101.0,113.0,109.0,110.0,120.0*[activator]
COc1ccc(C2CC(c3ccccc3)=NN2c2ccc(S(N)(=O)=O)cc2)cc1 (stereo unspecified),104.0,94.0,78.0*,99.0,97.0,98.0
O=C(COC(=O)/C=C/c1cccs1)Nc1ccc2ccccc2c1,81.0,76.0*,73.0*,80.0,76.0*,74.0*
N/C(=N\OC(=O)Oc1ccccc1)c1cccc([N+](=O)[O-])c1,99.0,97.0,105.0,99.0,97.0,104.0
C/C(=N\NC(=O)c1ccc(Cl)c(S(=O)(=O)Nc2ccccc2Cl)c1)c1ccncc1,91.0,87.0,86.0,87.0,86.0,73.0*
COc1ccc(OCC(=O)Nc2nonc2NC(=O)COc2ccc(OC)cc2)cc1,95.0,88.0,84.0,85.0,82.0,79.0*
O=C(NC1CCCCC1)C(c1ccco1)N(Cc1ccco1)C(=O)c1ccco1 (stereo unspecified),98.0,98.0,100.0,64.0*,98.0,100.0
COc1ccc(C(=O)c2c(O)cc(-c3ccc(OC)cc3)oc2=O)cc1,125.0*[activator],116.0,117.0,118.0,118.0,137.0*[activator]
Cc1ccccc1Nc1nc(NCc2ccco2)c2ccccc2n1,99.0,98.0,100.0,102.0,101.0,100.0
Cc1cc(C(=O)Oc2ccccc2C(=O)O)c(C)o1,104.0,119.0,120.0*[activator],110.0,116.0,127.0*[activator]
COc1ccc(-c2cnc[nH]2)cc1,100.0,95.0,97.0,97.0,96.0,99.0
Nc1ccc(-c2cn3cccnc3n2)cc1,90.0,86.0,79.0*,78.0*,78.0*,72.0*

# Compound activity from PubChem BioAssay.
